Potency, max response and outcome data for 23 compounds are collected here from PubChem BioAssay (NCATS).

Values joined by “and” are separate entries in the source; they are usually repeats but may differ in a detail not shown here. Identical values can stand only once. Results filed as inconclusive are left out. Unmarked numbers belong to inactive results. Active and inactive are the calls of the source. The call rests on the fitted dose curve; in most records, active means well fitted inhibition curve with a large enough effect; inconclusive means small, poorly fitted or top-dose-only effect; inactive means flat fitted curve, though single readings scatter.

The test system of one assay is TAB165. Description: qHTS profiling for inhibitors of Plasmodium falciparum proliferation (AID 504749). Further: potency means the concentration at half of the fitted maximal effect. The note with it: P. falciparum in erythrocytes, SYBR Green DNA, 72 h; series mostly up to 28.7 µM. The gist of the method:
(§1)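 Fluorescence of SYBR Green-bound parasite DNA, read at 485/535 nm, served as the growth measure. Infected erythrocytes were cultured with compound 72 h; artemisinin (0.29 uM) and DMSO wells defined the normalization range.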
On the technique in general: qHTS replaces the single test concentration by a dilution series.

In assay [1] the test system is CRL-7250. As to the kind of experiment: Cytotoxic Profiling of Annotated Libraries Using Quantitative High-Throughput Screening (AID 1296008). On max response: on the % scale 0 is the no-effect control and ±100 the full control effect. Conditions: Five cell lines viability, CellTiter-Glo ATP luminescence, 48-72 h; max response: active compounds read low. The gist of the method: (§2)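 Compounds were pin-transferred onto cells and incubated 48 or 72 hr at 37 degree Celsius, 95% humidity. CellTiter-Glo was added, plates sat 10 min at room temperature, then ATP-coupled luminescence was imaged as the viability read-out.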

Assay [2] relates to HaCat. Described as above. The note with it: Five cell lines viability, CellTiter-Glo ATP luminescence, 48-72 h; max response: active compounds read low. Summed up:
as §2

Another assay deals with KB-3-1. The assay is described as above. Conditions: Five cell lines viability, CellTiter-Glo ATP luminescence, 48-72 h; max response: active compounds read low. Summed up: as §2
A general note: In ATP-based viability assays light output follows the ATP content of the culture.

The test system of the next assay is NIH3T3. The assay is described as above. Conditions: Five cell lines viability, CellTiter-Glo ATP luminescence, 48-72 h; max response: active compounds read low. The gist of the method:
as §2

Assay [3] concerns HACAT. As to the kind of experiment: qHTS assay to identify novel small-molecules to repurpose for Merkel cell carcinoma treatment (AID 1296009). The note with it: MCC and control cell lines, CellTiter-Glo viability, 72 h; at 44.8 µM (top of the series) unless noted. Summed up:
(§3)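 Luminescence from CellTiter-Glo, read 10 min after addition at room temperature, reported viability following a 72 hr, 37 degree celsius treatment with NPC or MIPE compounds in titration; values normalized to plate controls.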

The next assay relates to HEK293T. The assay is described as above. Conditions: MCC and control cell lines, CellTiter-Glo viability, 72 h; at 44.8 µM (top of the series) unless noted. The gist of the method:
as §3

The test system of another assay is W2. Description: qHTS profiling for inhibitors of Plasmodium falciparum proliferation (AID 504749). Further: potency means the concentration at half of the fitted maximal effect. The note with it: P. falciparum in erythrocytes, SYBR Green DNA, 72 h; series mostly up to 28.7 µM. Summed up: as §1
In the next assay the test system is HEK293. As to the kind of experiment: Cytotoxic Profiling of Annotated Libraries Using Quantitative High-Throughput Screening (AID 1296008). On max response: on the % scale 0 is the no-effect control and ±100 the full control effect. The note with it: Five cell lines viability, CellTiter-Glo ATP luminescence, 48-72 h; max response: active compounds read low. Summed up:
as §2

The test system of assay [4] is CRL-7250. As to the kind of experiment: qHTS assay to identify novel small-molecules to repurpose for Merkel cell carcinoma treatment (AID 1296009). The note with it: MCC and control cell lines, CellTiter-Glo viability, 72 h; at 44.8 µM (top of the series) unless noted. The gist of the method:
as §3
Further: nearly all actives have a fitted effect of over 60% in size.

For `CN1C(=O)CCS(=O)(=O)C1c1ccc(Cl)cc1` (configuration not stated), in the assay on TAB165, the Potency result was “inactive”. Further, the max response in the assay on CRL-7250 [1] was -0.906% and -1.81%; with KB-3-1, -6.09% and -6.07%; in the assay with NIH3T3 it was 2.05% and -20.3%. For the same compound, the call in the assay with HaCat [2], with HACAT [3] and in the assay with HEK293T was inactive.
`O=C(CCCN1CCC2(CC1)C(=O)NCN2c1ccccc1)c1ccc(F)cc1`: the max response in the assay with CRL-7250 [1] was -1.53%; in the assay on KB-3-1 it was -7.2%. Further, the result in the assay with HaCat [2], in the assay with NIH3T3 and in the assay with HACAT [3] was inactive.
Turning to `CC1(C)C(C=C(Cl)Cl)C1C(=O)OC(C#N)c1cccc(Oc2ccccc2)c1` (configuration not stated), the max response in the assay on CRL-7250 [1] and in the assay on KB-3-1 was 2.32% throughout. The call in the assay on HaCat [2], in the assay with NIH3T3 and in the assay with HACAT [3] was inactive.
Turning to `Nc1ccccc1C(=O)O`, the Potency result in the assay with TAB165 and with W2 was “inactive” each time. Further, the max response in the assay on CRL-7250 [1] is -2.31%; with KB-3-1, -19.2%; with NIH3T3 it was 3.28%. Moreover, the compound was classed as inactive in the assay on HaCat [2] and in the assay on HACAT [3].
Regarding `COC1CC(=C(c2cccs2)c2cccs2)C[N+](C)(C)C1` (configuration not stated), in the assay on TAB165, the Potency was 14.1 µM (active). In addition, the max response is -1.67% with CRL-7250 [1], 2.01% in the assay on HaCat [2], 0.141% with KB-3-1 and 0.648% in the assay with NIH3T3.
Turning to `CC(C)=CC1C(C(=O)OCN2C(=O)C3=C(CCCC3)C2=O)C1(C)C` (configuration not stated), the Potency entry in the assay with TAB165 and in the assay on W2 was “inactive” each time. For the same compound, the max response in the assay on HEK293 was -22.7%; with KB-3-1, 2.15%; with NIH3T3, -1.87%. Moreover, the result in the assay with HaCat [2] and in the assay with HACAT [3] was inactive.
`CCN(CC)CCc1c[nH]c2ccccc12`: the max response was -22% with HEK293, -3.07% with HaCat [2], -19.3% in the assay with KB-3-1 and -2.44% in the assay with NIH3T3.
For `CCN(CCO)CCn1c(Cc2ccccc2)nc2c1c(=O)n(C)c(=O)n2C`, the max response is -2.16% in the assay with CRL-7250 [1], -17.3% in the assay with KB-3-1 and -7.24% with NIH3T3. The compound was classed as inactive in the assay with HaCat [2] and with HACAT [3].
As for `COc1c2c(cc3c1OCO3)CCN(C)C2`, the Potency result in the assay with TAB165 was “inactive”. The max response is -2.93% with CRL-7250 [1], -2.59% in the assay on HaCat [2], 5.77% in the assay on KB-3-1 and -8.45% in the assay with NIH3T3.
With `O=C1CN=C(c2ccccc2)c2cc([N+](=O)[O-])ccc2N1`, the Potency result in the assay on TAB165 and in the assay with W2 was “inactive” each time. In addition, the max response in the assay on HEK293 was -13.4%; with KB-3-1, 3.93%; with NIH3T3 it was -0.271%. Besides, the call in the assay on HaCat [2] and with HACAT [3] was inactive.
For the compound `O=C1OC(c2ccc(O)c(S(=O)(=O)O)c2)(c2ccc(O)c(S(=O)(=O)O)c2)c2c(Br)c(Br)c(Br)c(Br)c21`, the Potency entry in the assay on TAB165 and with W2 was “inactive” throughout. Besides, the max response with CRL-7250 [1] was -1.01%; in the assay on KB-3-1, 10.3%. The result in the assay on HaCat [2], in the assay with NIH3T3, with HACAT [3] and with HEK293T was inactive.
For `CNC(C)(C)Cc1ccccc1`, the Potency result in the assay with TAB165 and in the assay on W2 was “inactive” throughout. Further, the values for the max response in the assay on CRL-7250 [1], in the assay on KB-3-1 and in the assay on NIH3T3 were -3%, 16.1% and 2.82%, respectively. For the same compound, the compound was called inactive with HaCat [2] and in the assay with HACAT [3].
On to `O=C(O)c1ccc(=O)[nH]c1`, for which the result in the assay with CRL-7250 [1], with HaCat [2], in the assay on NIH3T3, with CRL-7250 [4] and in the assay with HACAT [3] was inactive.
On to `Oc1ccc(Cl)cc1`, for which the Potency entry in the assay with TAB165 and with W2 was “inactive” each time. Moreover, the max response with CRL-7250 [1] is -6.01%; in the assay on KB-3-1 it was -9.29%; with NIH3T3, 0.545%. Moreover, the result in the assay with HaCat [2], with HACAT [3] and in the assay on HEK293T was inactive.
`CCN[C@H](C)Cc1cccc(C(F)(F)F)c1`: the max response was -0.312% in the assay on CRL-7250 [1], -19.7% with KB-3-1 and -0.0448% in the assay with NIH3T3. Also, the call in the assay on HaCat [2] was inactive. In the assay on HACAT [3], the outcome was “inactive [at 92 µM]”.
For `c1ccc2c(c1)sc1ccccc12`, the Potency result in the assay on TAB165 and in the assay with W2 was “inactive” throughout. Further, the max response with CRL-7250 [1] is 2.83%; in the assay with HaCat [2], -3.8%; in the assay on KB-3-1 it was -1.3%. In addition, the outcome in the assay with NIH3T3 was inactive.
Take `C[C@]12Cc3cn[nH]c3C[C@@H]1CC[C@@H]1[C@@H]2CC[C@@]2(C)[C@H]1CC[C@]2(C)O`: the max response is 0.607% in the assay with CRL-7250 [1], 2.06% with HaCat [2] and 3.99% with NIH3T3.
Turning to `CC(C)(C)NCC(O)c1ccccc1Cl` (configuration not stated), the Potency with W2 was 6.01 µM (active). For the same compound, the max response was -15.1% with CRL-7250 [1], -8.54% with HaCat [2], 2.34% in the assay on KB-3-1 and -6.71% in the assay with NIH3T3.
As for `C[C@]12CC[C@H]3[C@@H](CCC4=CC(=O)CC[C@@H]43)[C@@H]1CC[C@@H]2OC(=O)CCC1CCCCC1`, the call in the assay on CRL-7250 [1], in the assay on NIH3T3 and in the assay on CRL-7250 [4] was inactive. Besides, the max response in the assay with HaCat [2] is 2.69%.
As to `C[C@]12CC[C@H]3[C@@H](CCC4=CC(=O)CC[C@@H]43)[C@@H]1CC[C@@H]2OC(=O)CCc1ccco1`, the max response is -3% with CRL-7250 [1] and -2.06% in the assay on NIH3T3. Besides, the result in the assay with HaCat [2] and in the assay with HACAT [3] was inactive.
In the case of `CC(Cc1ccccc1)NCCn1cnc2c1c(=O)n(C)c(=O)n2C` (configuration not stated), the max response with CRL-7250 [1] is 2.38%; in the assay with KB-3-1, 0.853%; in the assay on NIH3T3, -0.181%. In addition, the result with HaCat [2] was inactive. Besides, the outcome with HACAT [3] is “inactive [at 92 µM]”.
Take `CC(Cc1ccccc1)N(C)Cc1ccco1` (configuration not stated): the max response in the assay with CRL-7250 [1] is -3.65%; in the assay on NIH3T3 it was -7.67%. Further, the result in the assay with HaCat [2] and with HACAT [3] was inactive.
Regarding `C[C@](O)(CS(=O)(=O)c1ccc(F)cc1)C(=O)Nc1ccc(C#N)c(C(F)(F)F)c1`, the Potency result with TAB165 and with W2 was “inactive” each time. The compound was classed as inactive in the assay with HaCat [2] and with HACAT [3]. The max response in the assay with KB-3-1 was 5.52%; with NIH3T3 it was -9.3%.
